Results as given in article PMC11006913.
Numbering of substitutions follows the chain as printed.

Each sequence was assayed against T1, SIX6 (Homo sapiens, UniProt O95475 114-200, T139Q) (assay: PBM; 200 nM protein, PBS). Details: dsDNA, one strand shown.
T1 sequence: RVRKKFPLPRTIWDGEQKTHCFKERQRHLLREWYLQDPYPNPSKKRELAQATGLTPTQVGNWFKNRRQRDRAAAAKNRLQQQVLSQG

Row | Sequence | binding signal
1 | GATACCCC | 11.4 upbm affinity estimate (log intensity, higher = more binding, comparable within an allelic series)
2 | ACTGATAC | 11.3 upbm affinity estimate (log intensity, higher = more binding, comparable within an allelic series)
3 | ATATACAC | 11 upbm affinity estimate (log intensity, higher = more binding, comparable within an allelic series)
4 | CGGCCTTC | 8.59 upbm affinity estimate (log intensity, higher = more binding, comparable within an allelic series)
5 | CCGGGGCC | 9.26 upbm affinity estimate (log intensity, higher = more binding, comparable within an allelic series)
6 | AGCGGCGC | 8.91 upbm affinity estimate (log intensity, higher = more binding, comparable within an allelic series)
7 | CGGTATCA | 11.4 upbm affinity estimate (log intensity, higher = more binding, comparable within an allelic series)
8 | GTATCAAA | 11.2 upbm affinity estimate (log intensity, higher = more binding, comparable within an allelic series)
9 | CAGTGGCC | 8.99 upbm affinity estimate (log intensity, higher = more binding, comparable within an allelic series)
10 | GATATCTA | 11 upbm affinity estimate (log intensity, higher = more binding, comparable within an allelic series)
11 | CCCTCTGC | 9.06 upbm affinity estimate (log intensity, higher = more binding, comparable within an allelic series)
12 | CGGCGGAA | 8.95 upbm affinity estimate (log intensity, higher = more binding, comparable within an allelic series)
13 | CAGTATCA | 11 upbm affinity estimate (log intensity, higher = more binding, comparable within an allelic series)
14 | CGCAAGCG | 9.04 upbm affinity estimate (log intensity, higher = more binding, comparable within an allelic series)
15 | AGGCGCCC | 8.66 upbm affinity estimate (log intensity, higher = more binding, comparable within an allelic series)
16 | CCGCCAGC | 9.1 upbm affinity estimate (log intensity, higher = more binding, comparable within an allelic series)
17 | ATGGCCGC | 8.7 upbm affinity estimate (log intensity, higher = more binding, comparable within an allelic series)
18 | GGATATCA | 11.2 upbm affinity estimate (log intensity, higher = more binding, comparable within an allelic series)
19 | CTCGATAC | 10.8 upbm affinity estimate (log intensity, higher = more binding, comparable within an allelic series)
20 | CGCAGCGC | 8.99 upbm affinity estimate (log intensity, higher = more binding, comparable within an allelic series)

Each sequence was assayed against T2, SIX6 (Homo sapiens, UniProt O95475 114-200, T165A) (assay: PBM; 200 nM protein, PBS). Details: dsDNA, one strand shown.
T2 sequence: T1 sequence with Q26T, T52A

Row | Sequence | binding signal
21 | CCAGTGCG | 9.01 upbm affinity estimate (log intensity, higher = more binding, comparable within an allelic series)
22 | GATATCCA | 11 upbm affinity estimate (log intensity, higher = more binding, comparable within an allelic series)
23 | ATATCATG | 11 upbm affinity estimate (log intensity, higher = more binding, comparable within an allelic series)
24 | CATGATCA | 10.3 upbm affinity estimate (log intensity, higher = more binding, comparable within an allelic series)
25 | GTGATATA | 11.3 upbm affinity estimate (log intensity, higher = more binding, comparable within an allelic series)
26 | GGCCCCAA | 8.9 upbm affinity estimate (log intensity, higher = more binding, comparable within an allelic series)
27 | AGTATCAT | 11.4 upbm affinity estimate (log intensity, higher = more binding, comparable within an allelic series)
28 | AGGGTATC | 11.1 upbm affinity estimate (log intensity, higher = more binding, comparable within an allelic series)
29 | AGGGCCCG | 8.92 upbm affinity estimate (log intensity, higher = more binding, comparable within an allelic series)
30 | GGCCTCCA | 8.84 upbm affinity estimate (log intensity, higher = more binding, comparable within an allelic series)
31 | ACTGCCGG | 9.08 upbm affinity estimate (log intensity, higher = more binding, comparable within an allelic series)
32 | GGCCCCGA | 8.81 upbm affinity estimate (log intensity, higher = more binding, comparable within an allelic series)
33 | GCCAGTCC | 8.81 upbm affinity estimate (log intensity, higher = more binding, comparable within an allelic series)
34 | GCAGTGGC | 8.93 upbm affinity estimate (log intensity, higher = more binding, comparable within an allelic series)
35 | GCGCTGCC | 8.8 upbm affinity estimate (log intensity, higher = more binding, comparable within an allelic series)
36 | CCGGCGCC | 8.98 upbm affinity estimate (log intensity, higher = more binding, comparable within an allelic series)
37 | CAGGGCGC | 8.99 upbm affinity estimate (log intensity, higher = more binding, comparable within an allelic series)
38 | CCCCGAGG | 8.94 upbm affinity estimate (log intensity, higher = more binding, comparable within an allelic series)
39 | AGCTCCGC | 8.94 upbm affinity estimate (log intensity, higher = more binding, comparable within an allelic series)
40 | GATATCAC | 11.2 upbm affinity estimate (log intensity, higher = more binding, comparable within an allelic series)

Row | Sequence | binding signal
41 | GATACCCC | 11.3 upbm affinity estimate (log intensity, higher = more binding, comparable within an allelic series)
42 | ACTGATAC | 11.2 upbm affinity estimate (log intensity, higher = more binding, comparable within an allelic series)
43 | ATATACAC | 10.9 upbm affinity estimate (log intensity, higher = more binding, comparable within an allelic series)
44 | CGGCCTTC | 8.81 upbm affinity estimate (log intensity, higher = more binding, comparable within an allelic series)
45 | CCGGGGCC | 9.1 upbm affinity estimate (log intensity, higher = more binding, comparable within an allelic series)
46 | AGCGGCGC | 8.86 upbm affinity estimate (log intensity, higher = more binding, comparable within an allelic series)
47 | CGGTATCA | 11.3 upbm affinity estimate (log intensity, higher = more binding, comparable within an allelic series)
48 | GTATCAAA | 11.4 upbm affinity estimate (log intensity, higher = more binding, comparable within an allelic series)
49 | CAGTGGCC | 8.94 upbm affinity estimate (log intensity, higher = more binding, comparable within an allelic series)
50 | GATATCTA | 11 upbm affinity estimate (log intensity, higher = more binding, comparable within an allelic series)
51 | CCCTCTGC | 9.06 upbm affinity estimate (log intensity, higher = more binding, comparable within an allelic series)
52 | CGGCGGAA | 8.82 upbm affinity estimate (log intensity, higher = more binding, comparable within an allelic series)
53 | CAGTATCA | 11.1 upbm affinity estimate (log intensity, higher = more binding, comparable within an allelic series)
54 | CGCAAGCG | 8.95 upbm affinity estimate (log intensity, higher = more binding, comparable within an allelic series)
55 | AGGCGCCC | 8.69 upbm affinity estimate (log intensity, higher = more binding, comparable within an allelic series)
56 | CCGCCAGC | 9.05 upbm affinity estimate (log intensity, higher = more binding, comparable within an allelic series)
57 | ATGGCCGC | 8.69 upbm affinity estimate (log intensity, higher = more binding, comparable within an allelic series)
58 | GGATATCA | 11.3 upbm affinity estimate (log intensity, higher = more binding, comparable within an allelic series)
59 | CTCGATAC | 10.6 upbm affinity estimate (log intensity, higher = more binding, comparable within an allelic series)
60 | CGCAGCGC | 8.97 upbm affinity estimate (log intensity, higher = more binding, comparable within an allelic series)

Each sequence was assayed against T3, SIX6 (Homo sapiens, UniProt O95475 114-200, L167V) (assay: PBM; 200 nM protein, PBS). Details: dsDNA, one strand shown.
T3 sequence: T1 sequence with Q26T, L54V

Row | Sequence | binding signal
61 | CCAGTGCG | 9.07 upbm affinity estimate (log intensity, higher = more binding, comparable within an allelic series)
62 | GATATCCA | 10.9 upbm affinity estimate (log intensity, higher = more binding, comparable within an allelic series)
63 | ATATCATG | 11 upbm affinity estimate (log intensity, higher = more binding, comparable within an allelic series)
64 | CATGATCA | 10.4 upbm affinity estimate (log intensity, higher = more binding, comparable within an allelic series)
65 | GTGATATA | 11.1 upbm affinity estimate (log intensity, higher = more binding, comparable within an allelic series)
66 | GGCCCCAA | 8.9 upbm affinity estimate (log intensity, higher = more binding, comparable within an allelic series)
67 | AGTATCAT | 11.3 upbm affinity estimate (log intensity, higher = more binding, comparable within an allelic series)
68 | AGGGTATC | 10.9 upbm affinity estimate (log intensity, higher = more binding, comparable within an allelic series)
69 | AGGGCCCG | 8.93 upbm affinity estimate (log intensity, higher = more binding, comparable within an allelic series)
70 | GGCCTCCA | 9.03 upbm affinity estimate (log intensity, higher = more binding, comparable within an allelic series)
71 | ACTGCCGG | 9.11 upbm affinity estimate (log intensity, higher = more binding, comparable within an allelic series)
72 | GGCCCCGA | 8.95 upbm affinity estimate (log intensity, higher = more binding, comparable within an allelic series)
73 | GCCAGTCC | 8.95 upbm affinity estimate (log intensity, higher = more binding, comparable within an allelic series)
74 | GCAGTGGC | 8.89 upbm affinity estimate (log intensity, higher = more binding, comparable within an allelic series)
75 | GCGCTGCC | 8.69 upbm affinity estimate (log intensity, higher = more binding, comparable within an allelic series)
76 | CCGGCGCC | 8.96 upbm affinity estimate (log intensity, higher = more binding, comparable within an allelic series)
77 | CAGGGCGC | 9.01 upbm affinity estimate (log intensity, higher = more binding, comparable within an allelic series)
78 | CCCCGAGG | 9 upbm affinity estimate (log intensity, higher = more binding, comparable within an allelic series)
79 | AGCTCCGC | 9.1 upbm affinity estimate (log intensity, higher = more binding, comparable within an allelic series)
80 | GATATCAC | 11.1 upbm affinity estimate (log intensity, higher = more binding, comparable within an allelic series)

Row | Sequence | binding signal
81 | GATACCCC | 11.2 upbm affinity estimate (log intensity, higher = more binding, comparable within an allelic series)
82 | ACTGATAC | 10.9 upbm affinity estimate (log intensity, higher = more binding, comparable within an allelic series)
83 | ATATACAC | 10.7 upbm affinity estimate (log intensity, higher = more binding, comparable within an allelic series)
84 | CGGCCTTC | 8.94 upbm affinity estimate (log intensity, higher = more binding, comparable within an allelic series)
85 | CCGGGGCC | 9.05 upbm affinity estimate (log intensity, higher = more binding, comparable within an allelic series)
86 | AGCGGCGC | 8.82 upbm affinity estimate (log intensity, higher = more binding, comparable within an allelic series)
87 | CGGTATCA | 11 upbm affinity estimate (log intensity, higher = more binding, comparable within an allelic series)
88 | GTATCAAA | 11.2 upbm affinity estimate (log intensity, higher = more binding, comparable within an allelic series)
89 | CAGTGGCC | 9.05 upbm affinity estimate (log intensity, higher = more binding, comparable within an allelic series)
90 | GATATCTA | 10.9 upbm affinity estimate (log intensity, higher = more binding, comparable within an allelic series)
91 | CCCTCTGC | 8.95 upbm affinity estimate (log intensity, higher = more binding, comparable within an allelic series)
92 | CGGCGGAA | 8.8 upbm affinity estimate (log intensity, higher = more binding, comparable within an allelic series)
93 | CAGTATCA | 10.9 upbm affinity estimate (log intensity, higher = more binding, comparable within an allelic series)
94 | CGCAAGCG | 8.92 upbm affinity estimate (log intensity, higher = more binding, comparable within an allelic series)
95 | AGGCGCCC | 8.65 upbm affinity estimate (log intensity, higher = more binding, comparable within an allelic series)
96 | CCGCCAGC | 9.06 upbm affinity estimate (log intensity, higher = more binding, comparable within an allelic series)
97 | ATGGCCGC | 8.93 upbm affinity estimate (log intensity, higher = more binding, comparable within an allelic series)
98 | GGATATCA | 11.2 upbm affinity estimate (log intensity, higher = more binding, comparable within an allelic series)
99 | CTCGATAC | 10.4 upbm affinity estimate (log intensity, higher = more binding, comparable within an allelic series)
100 | CGCAGCGC | 9.06 upbm affinity estimate (log intensity, higher = more binding, comparable within an allelic series)
